# Source: the supplement of paper PMC8728848
# This excerpt belongs to a sample that is enriched for the strongest signals.
# What was measured:
# Test in all cases: glycan array binding signal (z-score within array); higher = stronger binding
# Conditions in all cases: glycan notation: IUPAC condensed, linker removed
# [1] = biological target: Fuc(a1-2)Gal(b1-3)GalNAc(a1-3)[Fuc(a1-2)]Gal(b1-4)GlcNAc
# Procedure, shortened: (§1)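 Glycan array data were curated from 3228 arrays in the Consortium for Functional Glycomics database and kept only where the protein sequence was available. Glycan names were converted to IUPAC-condensed notation, and columns mapping to the same glycan were averaged. The binding signal is a within-array Z-score, averaged across arrays of the same protein sequence at different concentrations or buffers and across linkers. Negative Z-scores can be read as non-binding.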
# [2] = biological target: Fuc(a1-2)Gal(b1-3)GlcNAc(b1-3)[Gal(b1-4)GlcNAc(b1-6)]Gal(b1-4)Glc
# Procedure, shortened: as §1
# [3] = biological target: Fuc(a1-2)Gal(b1-4)[Fuc(a1-3)]GlcNAc(b1-3)GalNAc
# Procedure, shortened: as §1
# [4] = biological target: Fuc(a1-2)[Gal(a1-3)]Gal(b1-4)GlcNAc(b1-3)GalNAc
# Procedure, shortened: as §1
# [5] = biological target: Fuc(a1-2)[GalNAc(a1-3)]Gal(b1-4)GlcNAc(b1-3)GalNAc
# Procedure, shortened: as §1
# [6] = biological target: Fuc(a1-2)[GalNAc(a1-3)]Gal(b1-4)[Fuc(a1-3)]GlcNAc
# Procedure, shortened: as §1
# [7] = biological target: Fuc(a1-3)[Gal(b1-4)]GlcNAc(b1-2)Man(a1-3)[Fuc(a1-3)[Gal(b1-4)]GlcNAc(b1-2)Man(a1-6)]Man(b1-4)GlcNAc(b1-4)[Fuc(a1-6)]GlcNAc
# Procedure, shortened: as §1
# [8] = biological target: Fuc(a1-3)[Gal(b1-4)]GlcNAc(b1-3)Gal(b1-3)[Fuc(a1-4)]GlcNAc
# Procedure, shortened: as §1
# [9] = biological target: Fuc(a1-3)[Gal3S(b1-4)]GlcNAc
# Procedure, shortened: as §1
# Fuc(a1-4)GlcNAc = biological target: Fuc(a1-4)GlcNAc
# Procedure, shortened: as §1
# [10] = biological target: Gal(a1-3)Gal(b1-4)GlcNAc(b1-6)GalNAc
# Procedure, shortened: as §1
# [11] = biological target: Gal(a1-4)Gal(b1-4)GlcNAc(b1-3)Gal(b1-4)Glc
# Procedure, shortened: as §1
# [12] = biological target: Gal(b1-3)GlcNAc(b1-2)Man(a1-3)[Gal(b1-3)GlcNAc(b1-2)Man(a1-6)]Man(b1-4)GlcNAc(b1-4)[Fuc(a1-6)]GlcNAc
# Procedure, shortened: as §1
# [13] = biological target: Gal(b1-3)GlcNAc(b1-2)Man(a1-3)[GlcNAc(b1-4)][Gal(b1-3)GlcNAc(b1-2)Man(a1-6)]Man(b1-4)GlcNAc(b1-4)GlcNAc
# Procedure, shortened: as §1
# [14] = biological target: Gal(b1-3)[Fuc(a1-4)]GlcNAc(b1-6)GalNAc
# Procedure, shortened: as §1
# [15] = biological target: Gal(b1-4)GalNAc(b1-3)[Fuc(a1-2)]Gal(b1-4)GlcNAc
# Procedure, shortened: as §1
# Gal(b1-4)GlcNAc = biological target: Gal(b1-4)GlcNAc
# Procedure, shortened: as §1
# [16] = biological target: Gal(b1-4)GlcNAc(b1-2)[Gal(b1-4)GlcNAc(b1-4)]Man(a1-3)[GlcNAc(b1-4)][Gal(b1-4)GlcNAc(b1-2)[Gal(b1-4)GlcNAc(b1-6)]Man(a1-6)]Man(b1-4)GlcNAc(b1-4)GlcNAc
# Procedure, shortened: as §1
# [17] = biological target: Gal(b1-4)GlcNAc(b1-3)Gal(b1-4)GlcNAc(b1-2)Man(a1-3)[Gal(b1-4)GlcNAc(b1-3)Gal(b1-4)GlcNAc(b1-2)Man(a1-6)]Man(b1-4)GlcNAc(b1-4)[Fuc(a1-6)]GlcNAc
# Procedure, shortened: as §1
# [18] = biological target: Gal(b1-4)GlcNAc(b1-3)Gal(b1-4)GlcNAc(b1-3)Gal(b1-4)GlcNAc(b1-2)Man(a1-3)[Gal(b1-4)GlcNAc(b1-3)Gal(b1-4)GlcNAc(b1-3)Gal(b1-4)GlcNAc(b1-2)Man(a1-6)]Man(b1-4)GlcNAc(b1-4)GlcNAc
# Procedure, shortened: as §1
# [19] = biological target: Gal(b1-4)GlcNAc(b1-3)Gal(b1-4)GlcNAc(b1-6)[Gal(b1-3)]GalNAc
# Procedure, shortened: as §1
# Gal6S(b1-4)Glc = biological target: Gal6S(b1-4)Glc
# Procedure, shortened: as §1
# GalNAc(a1-3)GalNAc = biological target: GalNAc(a1-3)GalNAc
# Procedure, shortened: as §1
# GalNAc(b1-3)Gal = biological target: GalNAc(b1-3)Gal
# Procedure, shortened: as §1
# [20] = biological target: GalNAc(b1-3)Gal(a1-4)Gal(b1-4)GlcNAc(b1-3)Gal(b1-4)Glc
# Procedure, shortened: as §1
binder,measurement,setting,value
"Protein L(A-C2) (Finegoldia magna), Q51912 (protein) ADEPIDLEKLEEKRDKENVGNLPKFDNEVKDGSENPMAKYPDFDDEASTRFETENNEFEEKKVVSDNFFDQSEHPFVENKEETPETPETDSEEEVTIKANLIFANGSTQTAEFKGTFEKATSEAYAYADTLKKDNGEYTVDVADKGYTLNIKFAGKEKTPEEPKEEVTIKANLIYADGKTQTAEFKGTFEEATAEAYRYADALKKDNGEYTVDVADKGYTLNIKFAGKEKTPEEPKEEVTIKANLIYADGKTQTAEFKGTFEEATAEAYRYADLLAKENGKYTVDVADKGYTLNIKFAGKEKTPEEPKEEVTIKANLIYADGKTQTAEFKGTFAEATAEAYRYADLLAKENGKYTADLEDGGYTINIRFAGKKVDEKPEEKEQVTIKENIYFEDGTVQTATFKGTFAEATAEAYRYADLLSKEHGKYTADLEDGGYTINIRFAGKEEPEETPEKPEVQDGYASYEEAEAAAKEALKNDDVNKSYTIRQGADGRYYYVLSPVEAEEEKPEAQNGYATYEEAEAAAKKALENDPINKSYSIRQGADGRYYYVLSPVEAE",glycan array binding signal (z-score),[1],-0.969
same,glycan array binding signal (z-score),[2],-0.355
same,glycan array binding signal (z-score),[3],2.89
same,glycan array binding signal (z-score),[4],6.17
same,glycan array binding signal (z-score),[5],-0.485
same,glycan array binding signal (z-score),[6],3.52
same,glycan array binding signal (z-score),[7],1.71
same,glycan array binding signal (z-score),[8],0.052
same,glycan array binding signal (z-score),[9],-0.101
same,glycan array binding signal (z-score),Fuc(a1-4)GlcNAc,-0.933
same,glycan array binding signal (z-score),[10],-0.284
same,glycan array binding signal (z-score),[11],-0.164
same,glycan array binding signal (z-score),[12],0.716
same,glycan array binding signal (z-score),[13],0.568
same,glycan array binding signal (z-score),[14],3.16
same,glycan array binding signal (z-score),[15],-0.365
same,glycan array binding signal (z-score),Gal(b1-4)GlcNAc,-0.975
same,glycan array binding signal (z-score),[16],-0.468
same,glycan array binding signal (z-score),[17],0.357
same,glycan array binding signal (z-score),[18],3.21
same,glycan array binding signal (z-score),[19],3.67
same,glycan array binding signal (z-score),Gal6S(b1-4)Glc,-0.354
same,glycan array binding signal (z-score),GalNAc(a1-3)GalNAc,-0.445
same,glycan array binding signal (z-score),GalNAc(b1-3)Gal,-0.354
same,glycan array binding signal (z-score),[20],0.127
